{
  "source": "PubChem BioAssay AID1159580",
  "about": "(chemical genetic matrix, 2015)",
  "experiment": "chemical genetic growth profiling, strain panel (AID 1159580);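 also: tested at 20 µM; growth read once vehicle control cultures reached saturation at 30 °C; 1 = growth at the plate median or of vehicle wells; lower values mean less growth of the strain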",
  "conditions": "growth OD",
  "note": "The whole screen tested about 5,500 compounds, of which about 2,000 (36%) were called active. Another 18% or so got no clear call; they are omitted. The list shows a part of the results. A number with no mark means an inactive call. Rule as the data show it: active = normalized growth mostly below about 0.91 (no sharp cut-off); inconclusive = no clear call, values can overlap the other calls; inactive = mostly above about 0.92.",
  "data": [
    {"smiles": "C=C(C)c1cc2cc(C(C)=O)c(O)cc2o1", "values": [
      {"measurement": "normalized growth", "setting": "S. cerevisiae deletion strains, locus YJL187C, strain SWE1, active compounds read low", "result": 0.994},
      {"measurement": "normalized growth", "setting": "S. cerevisiae deletion strains, locus YJR066W, strain TOR1, active compounds read low", "result": 0.886},
      {"measurement": "normalized growth", "setting": "S. cerevisiae deletion strains, locus YKL009W, strain mrt4, active compounds read low", "result": 0.939},
      {"measurement": "normalized growth", "setting": "S. cerevisiae deletion strains, locus YKL068W, active compounds read low", "result": "0.934 (active)"},
      {"measurement": "normalized growth", "setting": "S. cerevisiae deletion strains, locus YKL085W, strain MDH1 (second series), active compounds read low", "result": "0.918 (active)"},
      {"measurement": "normalized growth", "setting": "S. cerevisiae deletion strains, locus YKL085W, strain MDH1, active compounds read low", "result": "0.918 (active)"},
      {"measurement": "normalized growth", "setting": "S. cerevisiae deletion strains, locus YKL160W, strain elf1, active compounds read low", "result": 0.92},
      {"measurement": "normalized growth", "setting": "S. cerevisiae deletion strains, locus YKL190W, strain CNB1, active compounds read low", "result": 0.954},
      {"measurement": "normalized growth", "setting": "S. cerevisiae deletion strains, locus YKR001C, strain vps1, active compounds read low", "result": 0.932},
      {"measurement": "normalized growth", "setting": "S. cerevisiae deletion strains, locus YKR026C, strain gcn3, active compounds read low", "result": 0.966},
      {"measurement": "normalized growth", "setting": "S. cerevisiae deletion strains, locus YKR091W, strain srl3, active compounds read low", "result": 0.979},
      {"measurement": "normalized growth", "setting": "S. cerevisiae deletion strains, locus YLL001W, strain dnm1, active compounds read low", "result": 0.916},
      {"measurement": "normalized growth", "setting": "S. cerevisiae deletion strains, locus YLL026W, active compounds read low", "result": 0.977},
      {"measurement": "normalized growth", "setting": "S. cerevisiae deletion strains, locus YLL041C, strain sdh2, active compounds read low", "result": 0.97},
      {"measurement": "normalized growth", "setting": "S. cerevisiae deletion strains, locus YLR027C, strain aat2, active compounds read low", "result": 0.964},
      {"measurement": "normalized growth", "setting": "S. cerevisiae deletion strains, locus YLR039C, strain RIC1, active compounds read low", "result": 0.831},
      {"measurement": "normalized growth", "setting": "S. cerevisiae deletion strains, locus YLR058C, strain SHM2, active compounds read low", "result": 0.948},
      {"measurement": "normalized growth", "setting": "S. cerevisiae deletion strains, locus YLR102C, strain apc9, active compounds read low", "result": 0.931},
      {"measurement": "normalized growth", "setting": "S. cerevisiae deletion strains, locus YLR113W, strain HOG1, active compounds read low", "result": "0.834 (active)"},
      {"measurement": "normalized growth", "setting": "S. cerevisiae deletion strains, locus YLR221C, strain rsa3, active compounds read low", "result": 0.975},
      {"measurement": "normalized growth", "setting": "S. cerevisiae deletion strains, locus YLR258W, strain gsy2, active compounds read low", "result": 0.932},
      {"measurement": "normalized growth", "setting": "S. cerevisiae deletion strains, locus YLR262C, strain YPT6 (second series), active compounds read low", "result": "0.834 (active)"},
      {"measurement": "normalized growth", "setting": "S. cerevisiae deletion strains, locus YLR268W, strain sec22, active compounds read low", "result": 0.945},
      {"measurement": "normalized growth", "setting": "S. cerevisiae deletion strains, locus YLR320W, strain mms22, active compounds read low", "result": 0.908},
      {"measurement": "normalized growth", "setting": "S. cerevisiae deletion strains, locus YLR342W, strain FKS1 (second series), active compounds read low", "result": 0.894},
      {"measurement": "normalized growth", "setting": "S. cerevisiae deletion strains, locus YLR342W, strain FKS1, active compounds read low", "result": 0.978},
      {"measurement": "normalized growth", "setting": "S. cerevisiae deletion strains, locus YLR357W, strain rsc2, active compounds read low", "result": 1.01},
      {"measurement": "normalized growth", "setting": "S. cerevisiae deletion strains, locus YLR370C, strain arc18, active compounds read low", "result": 0.971},
      {"measurement": "normalized growth", "setting": "S. cerevisiae deletion strains, locus YLR371W, strain rom2, active compounds read low", "result": "0.776 (active)"},
      {"measurement": "normalized growth", "setting": "S. cerevisiae deletion strains, locus YLR384C, strain iki3, active compounds read low", "result": 0.977},
      {"measurement": "normalized growth", "setting": "S. cerevisiae deletion strains, locus YLR418C, strain cdc73, active compounds read low", "result": 0.861},
      {"measurement": "normalized growth", "setting": "S. cerevisiae deletion strains, locus YML016C, strain PPZ1, active compounds read low", "result": "0.906 (active)"},
      {"measurement": "normalized growth", "setting": "S. cerevisiae deletion strains, locus YML032C, strain rad52, active compounds read low", "result": 0.942},
      {"measurement": "normalized growth", "setting": "S. cerevisiae deletion strains, locus YML120C, strain ndi1, active compounds read low", "result": 0.932},
      {"measurement": "normalized growth", "setting": "S. cerevisiae deletion strains, locus YML124C, strain tub3, active compounds read low", "result": "0.906 (active)"},
      {"measurement": "normalized growth", "setting": "S. cerevisiae deletion strains, locus YMR058W, strain fet3, active compounds read low", "result": 0.954},
      {"measurement": "normalized growth", "setting": "S. cerevisiae deletion strains, locus YMR078C, strain ctf18, active compounds read low", "result": "0.909 (active)"},
      {"measurement": "normalized growth", "setting": "S. cerevisiae deletion strains, locus YMR125W, strain sto1, active compounds read low", "result": 0.982},
      {"measurement": "normalized growth", "setting": "S. cerevisiae deletion strains, locus YMR129W, active compounds read low", "result": 0.966},
      {"measurement": "normalized growth", "setting": "S. cerevisiae deletion strains, locus YMR205C, strain PFK2, active compounds read low", "result": 0.906},
      {"measurement": "normalized growth", "setting": "S. cerevisiae deletion strains, locus YMR223W, strain ubp8, active compounds read low", "result": 0.967},
      {"measurement": "normalized growth", "setting": "S. cerevisiae deletion strains, locus YMR231W, strain pep5, active compounds read low", "result": 0.997},
      {"measurement": "normalized growth", "setting": "S. cerevisiae deletion strains, locus YMR307W, strain GAS1, active compounds read low", "result": 0.904},
      {"measurement": "normalized growth", "setting": "S. cerevisiae deletion strains, locus YNL067W, strain RPL9B, active compounds read low", "result": 0.986},
      {"measurement": "normalized growth", "setting": "S. cerevisiae deletion strains, locus YNL071W, strain lat1, active compounds read low", "result": "0.861 (active)"},
      {"measurement": "normalized growth", "setting": "S. cerevisiae deletion strains, locus YNL128W, strain TEP1, active compounds read low", "result": 0.928},
      {"measurement": "normalized growth", "setting": "S. cerevisiae deletion strains, locus YNL183C, strain NPR1, active compounds read low", "result": 0.889},
      {"measurement": "normalized growth", "setting": "S. cerevisiae deletion strains, locus YNL209W, strain ssb2, active compounds read low", "result": 0.967},
      {"measurement": "normalized growth", "setting": "S. cerevisiae deletion strains, locus YNL233W, strain BNI4, active compounds read low", "result": 0.952},
      {"measurement": "normalized growth", "setting": "S. cerevisiae deletion strains, locus YNL248C, strain rpa49, active compounds read low", "result": 0.956},
      {"measurement": "normalized growth", "setting": "S. cerevisiae deletion strains, locus YNL250W, strain rad50, active compounds read low", "result": 0.932},
      {"measurement": "normalized growth", "setting": "S. cerevisiae deletion strains, locus YNL271C, strain bni1, active compounds read low", "result": 0.957},
      {"measurement": "normalized growth", "setting": "S. cerevisiae deletion strains, locus YNL298W, strain CLA4, active compounds read low", "result": "0.909 (active)"},
      {"measurement": "normalized growth", "setting": "S. cerevisiae deletion strains, locus YNL307C, strain MCK1, active compounds read low", "result": "0.895 (active)"},
      {"measurement": "normalized growth", "setting": "S. cerevisiae deletion strains, locus YNL322C, strain KRE1 (second series), active compounds read low", "result": 0.979},
      {"measurement": "normalized growth", "setting": "S. cerevisiae deletion strains, locus YNR049C, strain mso1, active compounds read low", "result": 0.976},
      {"measurement": "normalized growth", "setting": "S. cerevisiae deletion strains, locus YNR052C, strain pop2, active compounds read low", "result": 0.97},
      {"measurement": "normalized growth", "setting": "S. cerevisiae deletion strains, locus YOL006C, strain TOP1, active compounds read low", "result": 0.714},
      {"measurement": "normalized growth", "setting": "S. cerevisiae deletion strains, locus YOL012C, strain htz1", "result": 0.842},
      {"measurement": "normalized growth", "setting": "S. cerevisiae deletion strains, locus YOL147C, strain pex11, active compounds read low", "result": "0.923 (active)"},
      {"measurement": "normalized growth", "setting": "S. cerevisiae deletion strains, locus YOR001W, strain rrp6, active compounds read low", "result": 0.982},
      {"measurement": "normalized growth", "setting": "S. cerevisiae deletion strains, locus YOR061W, strain CKA2, active compounds read low", "result": 0.933},
      {"measurement": "normalized growth", "setting": "S. cerevisiae deletion strains, locus YOR069W, strain VPS5, active compounds read low", "result": 0.968},
      {"measurement": "normalized growth", "setting": "S. cerevisiae deletion strains, locus YOR070C, strain gyp1, active compounds read low", "result": 0.979},
      {"measurement": "normalized growth", "setting": "S. cerevisiae deletion strains, locus YOR080W, strain dia2, active compounds read low", "result": 0.984},
      {"measurement": "normalized growth", "setting": "S. cerevisiae deletion strains, locus YOR083W, strain WHI5, active compounds read low", "result": 0.929},
      {"measurement": "normalized growth", "setting": "S. cerevisiae deletion strains, locus YOR106W, strain vam3, active compounds read low", "result": 0.965},
      {"measurement": "normalized growth", "setting": "S. cerevisiae deletion strains, locus YOR136W, strain idh2, active compounds read low", "result": 0.943},
      {"measurement": "normalized growth", "setting": "S. cerevisiae deletion strains, locus YOR144C, strain elg1, active compounds read low", "result": 0.936},
      {"measurement": "normalized growth", "setting": "S. cerevisiae deletion strains, locus YOR184W, strain ser1, active compounds read low", "result": "0.845 (active)"},
      {"measurement": "normalized growth", "setting": "S. cerevisiae deletion strains, locus YOR231W, strain MKK1, active compounds read low", "result": 0.93},
      {"measurement": "normalized growth", "setting": "S. cerevisiae deletion strains, locus YOR265W, strain rbl2, active compounds read low", "result": 0.96},
      {"measurement": "normalized growth", "setting": "S. cerevisiae deletion strains, locus YOR270C, strain vph1, active compounds read low", "result": 0.88},
      {"measurement": "normalized growth", "setting": "S. cerevisiae deletion strains, locus YOR290C, strain snf2, active compounds read low", "result": 0.893},
      {"measurement": "normalized growth", "setting": "S. cerevisiae deletion strains, locus YOR316C, strain cot1, active compounds read low", "result": "0.913 (active)"},
      {"measurement": "normalized growth", "setting": "S. cerevisiae deletion strains, locus YPL051W, strain arl3, active compounds read low", "result": 0.917},
      {"measurement": "normalized growth", "setting": "S. cerevisiae deletion strains, locus YPL078C, strain atp4, active compounds read low", "result": "0.877 (active)"},
      {"measurement": "normalized growth", "setting": "S. cerevisiae deletion strains, locus YPL106C, strain sse1, active compounds read low", "result": 0.895},
      {"measurement": "normalized growth", "setting": "S. cerevisiae deletion strains, locus YPL240C, strain hsp82, active compounds read low", "result": 0.961},
      {"measurement": "normalized growth", "setting": "S. cerevisiae deletion strains, locus YPL256C, strain CLN2, active compounds read low", "result": 0.897},
      {"measurement": "normalized growth", "setting": "S. cerevisiae deletion strains, locus YPR119W, strain clb2, active compounds read low", "result": 0.942},
      {"measurement": "normalized growth", "setting": "S. cerevisiae deletion strains, locus YPR141C, strain kar3, active compounds read low", "result": "0.906 (active)"},
      {"measurement": "normalized growth", "setting": "S. cerevisiae deletion strains, locus YPR163C, strain tif3, active compounds read low", "result": 0.976},
      {"measurement": "normalized growth", "setting": "S. cerevisiae deletion strains, locus YPR167C, strain met16, active compounds read low", "result": 0.927},
      {"measurement": "normalized growth", "setting": "S. cerevisiae deletion strains, strain wtn01, active compounds read low", "result": "0.89 (active)"},
      {"measurement": "normalized growth", "setting": "S. cerevisiae strains, strain wild type, active compounds read low", "result": 0.929}
    ]}
  ]
}
